Screening data deposited in PubChem by The Scripps Research Institute Molecular Screening Center.
Shown are actives, neighbours in structure and some others; about 2.3% of the full set was active somewhere.
CHRM1 PAM – human CHRM1 positive allosteric modulation | 0.088% of 360,000 active | CHO-K1 hM1, Fluo-8 calcium fluorescence, ACh EC20; 0% = ACh EC20, 100% = maximal ACh | activation, % at 3 µM; in the data active = activation above about 19%, passing the limit was not always enough
Target sequence (P11229 whole entry, looked up): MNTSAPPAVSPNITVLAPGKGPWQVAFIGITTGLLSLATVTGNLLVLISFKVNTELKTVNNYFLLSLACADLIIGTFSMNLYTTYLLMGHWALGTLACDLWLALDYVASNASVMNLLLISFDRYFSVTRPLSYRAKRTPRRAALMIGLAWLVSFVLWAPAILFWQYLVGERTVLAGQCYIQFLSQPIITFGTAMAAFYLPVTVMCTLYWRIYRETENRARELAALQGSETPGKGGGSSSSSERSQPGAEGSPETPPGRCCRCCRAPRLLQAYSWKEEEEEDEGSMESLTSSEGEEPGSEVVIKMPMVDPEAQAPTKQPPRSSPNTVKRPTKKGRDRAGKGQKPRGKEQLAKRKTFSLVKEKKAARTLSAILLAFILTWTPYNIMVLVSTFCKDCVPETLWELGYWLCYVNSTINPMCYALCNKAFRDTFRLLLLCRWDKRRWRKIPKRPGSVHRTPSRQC
CHO-K1 Ca ag – M1 agonist counterscreen hit in parental CHO-K1 cells. Fluo-8 calcium fluorescence; scaled to maximal ATP response, vehicle zero. activation, % at 3 µM. 0.48% of 360,000 active; in the data active = activation above about 15%;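 also: untransfected CHO-K1 host cells lacking M1 receptor as counterscreen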
M1 antag – antagonists of human M1 muscarinic receptor; P11229; CHO-K1 hM1, Fluo-8 calcium fluorescence, ACh EC80 antagonist; inhibition, % at 3 µM; 1.3% of 360,000 active; AID 588852;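 active = percent inhibition above its own plate's cutoff, namely the mean of that plate's compound wells plus 3 SD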;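 also: peak over basal fluorescence ratio during 140 s after agonist addition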
CHO-K1 Ca antag – counter-screen for M1 antagonists: effect in parental CHO-K1 cells; inhibition, % at 3 µM; ATP-induced calcium, Fluo-8 fluorescence; AID 602250; 0.6% of 360,000 active;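 active = inhibition above a per-plate cutoff, the plate's mean sample inhibition plus 3 SD, cut at about 24% in these data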
CHRM1 agonist – agonists of human M1 muscarinic receptor; activation, % at 3 µM; P11229; CHO-K1 hM1, Fluo-8 calcium fluorescence, agonist mode; 0% DMSO, 100% acetylcholine EC100; AID 588814; 0.33% of 360,000 active;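 active = activation above the run's mean compound activation plus 3 SD, cut at about 16% in these data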;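 also: peak over basal fluorescence ratio within a 140 s kinetic read after compound addition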
CHO-K1 Ca PAM – nonselective activator or artifact in parental CHO-K1 calcium assay; ATP EC20, Fluo-8 calcium fluorescence; 0% at ATP EC20, 100% at ATP max; activation, % at 3 µM; 0.02% of 360,000 active;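 active = activation above the run cutoff, the mean activation of all test compounds plus 3 SD, cut at about 40% in these data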;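 also: peak over basal fluorescence ratio in a 140 s read after ATP addition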
Of the large screens only hits and unclear results are named; the others gave an inactive call.

CC(C)(C)NC(=O)C1(C)CCC(=O)N1CC(F)(F)F (stereo unspecified)	CHO-K1 Ca antag 24
CCOC(=O)c1cc2sccc2n1CC(=O)OC(C)C	CHRM1 PAM 18.6
CCCCCCC(=O)NC(Nc1ccc(S(N)(=O)=O)cc1)C(Cl)(Cl)Cl (stereo unspecified)	none
Cc1cc2nc(CSc3ccccc3)cc(=O)n2[nH]1	none
CCOc1ccc(OCCNC(=O)C(NC(=O)c2c(F)cccc2F)C(C)C)cc1 (stereo unspecified)	none
CN(C)c1ccc(/C=C2\Oc3ccc(C#Cc4cccc(N)c4)cc3C2=O)cc1	M1 antag 35, CHRM1 agonist 29
COc1ccccc1CN(C)C(=O)COC(=O)c1cc(C)oc1C	none
Cc1ccccc1C1c2[nH]c3ccccc3c2CCN1CCCn1cccn1 (stereo unspecified)	M1 antag 91
COc1ccc(CCNC(=O)c2cc3cc(F)ccc3nc2C)cc1OC	CHO-K1 Ca ag 16
CCNCCC(=O)N1c2ccccc2Sc2ccc(C(F)(F)F)cc21	M1 antag 100
O=C(CSC1=NS(=O)(=O)c2cc(F)ccc2N1)NCc1ccccc1	none
O=C(CCS(=O)(=O)c1ccc(Br)cc1)Nc1ccccn1	CHO-K1 Ca antag 24.5
Cc1cccc(C)c1C(=NCCN(C)C)c1ccccc1	M1 antag 75
CCC(=O)c1ccc(OCC(=O)OCC(=O)Nc2cccc(S(=O)(=O)N3CCCC3)c2)cc1	none
CCn1c(=O)cc(SCC(=O)Nc2ccc3c(c2)OCO3)c2ccccc21	none
Cc1cc(OCCN2CCC(Cc3ccccc3)CC2)ccc1[N+](=O)[O-]	M1 antag 101
Cc1nnc(SCC(=O)Nc2ncc(S(=O)(=O)c3ccc([N+](=O)[O-])cc3)s2)s1	CHO-K1 Ca PAM 44
CC1=NN(c2ccccc2)C(=O)/C1=C\C=C1\N(C)c2ccccc2C1(C)C	none
O=C(OC(C(=O)NC1CCCCC1)c1ccccc1F)c1ccco1 (stereo unspecified)	none
CCCCc1ccc(N/C(N)=N/c2nc(C)cc(C)n2)cc1	CHO-K1 Ca ag 41.6, M1 antag 82.6, CHO-K1 Ca antag 45.9, CHRM1 agonist 34.8
N#C/C(=C\c1ccc(N2CCOCC2)o1)C(=O)NC1CCCCC1	CHO-K1 Ca ag 15.8
COC(=O)C(/C=N/OCc1ccc([N+](=O)[O-])cc1)NC(=O)c1cccc(Cl)c1 (stereo unspecified)	CHRM1 agonist 24.7
Cc1nc2ncnn2c(N2CCN(C(c3ccccc3)c3ccccc3)CC2)c1C	none
COC(=O)C(C)Oc1ccc(Cl)c(CN2OCC(C)(C)C2=O)c1 (stereo unspecified)	none
O=S(=O)(Nc1c(F)cccc1F)c1ccc(Cl)nc1	none
O=C(O)c1ccc2c(c1)SC1=NS(=O)(=O)CCN12	none
COc1ccc(N=Cc2oc3ccc4ccccc4c3c2O)cc1	CHO-K1 Ca ag 24
NC(=O)c1ccc(NC(=O)COC(=O)c2ccccc2SCC(=O)N2CCCC2)cc1	CHRM1 PAM 27
CC(=O)NCCc1nc2cc(NC(=O)COc3cccc(C)c3)ccc2n1C	none
O=C(CN1C(=O)/C(=C/c2ccc(Cl)cc2)SC1=S)NC1C=CS(=O)(=O)C1 (stereo unspecified)	none
Cc1ccc(CNC(=S)Nc2ccc(C)c([N+](=O)[O-])c2)cc1	CHO-K1 Ca antag 29
COc1ccc(CCN=C(N)NS(=O)(=O)c2ccc(C)cc2)cc1OC	none
Cc1ccc(NC(=O)C2CCN(S(=O)(=O)c3cc([N+](=O)[O-])ccc3Cl)CC2)nc1	M1 antag 42
CCOC(=O)COc1ccc(S(=O)(=O)NCc2ccncc2)cc1	M1 antag 19
Cc1ccc(C2N(c3ccc(F)cc3)C(=O)C3CCCN32)cc1 (stereo unspecified)	none
